Inconclusive results are not listed. Active and inactive are the calls of the source. Unless noted, calls come from the whole dose curve; as a rule, active = well fitted curve in the direction sought with a large enough effect; inconclusive = small, poorly fitted or top-dose-only effect, or another doubt; inactive = no such curve, though single readings can be large; an effect the other way counts as inactive or inconclusive.
Columns and labels:
[1] = target: Alpha-galactosidase (Coffea arabica) (UniProt Q42656); assay: Counterscreen for Glucocerebrosidase Inhibitors: qHTS Assay for Coffee Bean alpha-Galactosidase at pH 5.9 (AID 998)
Outline: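 Enzyme 2 nM + cpd (0.7 nM–77 uM titration) + 4-MU-alpha-Gal 80 uM, pH 5.9 citrate/Tween-20, RT 20 min, NaOH/glycine stop pH 10, fluor 365/440. Normalized to no-enzyme and full-activity controls; Hill-fit AC50.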

[2] = Validation screen for inhibitors of Lassa infection (AID 463096; calls by dose curve; note: potency is the fitted concentration of half-maximal effect)
[3] = Inducers of the Endoplasmic Reticulum Stress Response (ERSR) in human glioma: Validation (AID 504836)
Outline: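 Stably transfected U87-MG glioma cells carrying a GRP78-based luciferase sensor; 16 h compound incubation. Luminescence end-point read 10 min after Bright-Glo addition at room temperature.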

[4] = qHTS for Inhibitors of the Functional Ribonucleoprotein Complex (vRNP) of Lassa (LASV) Arenavirus: LASV Primary Screen - GLuc reporter signal (AID 1347082; calls by dose curve; tested in HEK293 reporter line; note: nearly all actives have a fitted effect of over 60% in size)
[5] = qHTS for Inhibitors of the Functional Ribonucleoprotein Complex (vRNP) of Lassa (LASV) Arenavirus: Viability assay - alamar blue signal for LASV Primary Screen (AID 1347083; calls by dose curve; tested in HEK293 reporter line; note: nearly all actives have a fitted effect of over 80% in size)
[6] = qHTS for Inhibitors of the Functional Ribonucleoprotein Complex (vRNP) of Lymphocytic Choriomeningitis Arenaviruses (LCMV): Viability assay - alamar blue signal for LCMV Primary Screen (AID 1347085; calls by dose curve; tested in HEK293 reporter line; note: nearly all actives have a fitted effect of over 80% in size)
[7] = target: Nucleoprotein (Lymphocytic choriomeningitis virus (strain Armstrong)) (UniProt P09992); assay: qHTS for Inhibitors of the Functional Ribonucleoprotein Complex (vRNP) of Lymphocytic Choriomeningitis Arenaviruses (LCMV): LCMV Primary Screen - GLuc reporter signal (AID 1347086; calls by dose curve; note: nearly all actives have a fitted effect of over 70% in size)
[8] = target: M-phase phosphoprotein 8 (Homo sapiens) (UniProt Q99549); assay: qHTS Validation Assay for Inhibitors for MPP8 Chromodomain Interactions with Methylated Histone Tails (AID 488949);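 note: 50 nM MPP8 with 50 nM peptide preformed then compounds added for 30 min; AlphaScreen signal from MPP8 chromodomain bound to biotinylated H3K9me3 peptide; top concentration of the series differs between compounds; nearly all actives have a fitted effect of over 55% in size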
Outline: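 50 nM MPP8 + 50 nM b-H3K9me3 peptide, PBS pH 7.4/0.01% Tween-20, 30 min RT; + cpd 30 min RT; + AlphaScreen donor/Ni-chelate acceptor beads 10 ug/mL final, 30 min dark; luminescence read.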

[9] = target: Arylsulfatase A (Homo sapiens) (UniProt P15289); assay: qHTS screen for enhancers of Arylsulfatase A (ASA1): LOPAC Validation Assay (AID 720538); note: potency is the fitted concentration of half-maximal effect
Outline: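 MLD patient fibroblasts (SV40, ASA-I179S), 1536-well; adhere 6 hrs; cpd 48h, 37 degree C, 5% CO2; pNCS 0.5mM final in lysis buffer, 14h RT; stop 1N NaOH final; fluor. Ex525/Em598.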

[10] = target: Alpha-galactosidase (Coffea arabica) (UniProt Q42656); assay: Counterscreen for Glucocerebrosidase Inhibitors: qHTS Assay for Coffee Bean alpha-Galactosidase at pH 4.5 (AID 957)
Outline: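 Fluorogenic read-out: 4-methylumbelliferone at Ex 365/Em 440 nm after NaOH/glycine stop (pH 10). Enzyme 2 nM, 4-MU-alpha-galactoside 80 uM, citrate buffer pH 4.5, 20 min RT; normalized to no-enzyme and enzyme controls.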

[11] = target: Flap endonuclease 1 (Homo sapiens) (UniProt P39748); assay: qHTS Validation Assay for the Inhibitors of Human Flap endonuclease 1 (FEN1) (AID 488816)
Outline: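 Enzyme reagent 10 nM; cpds pinned; 15 min RT preinc.; substrate 50 nM final; reads t=0 and 15 min; no-enzyme buffer wells as neg. control; normalized data, 4-parameter Hill fit.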

[12] = target: Chromobox protein homolog 1 (Homo sapiens) (UniProt P83916); assay: qHTS Validation Assay for Inhibitors of HP1-beta Chromodomain Interactions with Methylated Histone Tails (AID 488953);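 note: loss of AlphaScreen luminescence from HP1-beta binding biotinylated H3K9me3 peptide; nearly all actives have a fitted effect of over 50% in size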
Outline: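 AlphaScreen proximity readout: streptavidin donor and Ni-chelate acceptor beads, 10 ug/mL final, 30 min dark, RT. Complex of 50 nM HP1-beta and 50 nM b-H3(1-18)K9me3 formed 30 min, then compound-treated 30 min; PBS pH 7.4/0.01% Tween-20.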

[13] = qHTS profiling of the MIPE4 collection as inhibitors of Plasmodium falciparum (DD2) proliferation (AID 743345; call rule not given here); details: P. falciparum Dd2 in erythrocytes, SYBR Green DNA, 72 h; at 28.5 µM (top of the series) unless noted
Outline: (§1)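 Parasite DNA was quantified by SYBR Green I fluorescence (ex 485, em 535 nm) after overnight lysis in saponin/Triton buffer at room temperature. Cultures at 0.3% parasitemia and 2.5% hematocrit were first exposed to compound for 72 h at 37 C; signals were normalised to artemisinin (0.29 uM) and vehicle wells.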

[14] = qHTS profiling of the MIPE4 collection as inhibitors of Plasmodium falciparum (DD2) proliferation (Rep 2) (AID 743346; call rule not given here); details: P. falciparum Dd2 in erythrocytes, SYBR Green DNA, 72 h; at 28.5 µM (top of the series) unless noted
Outline: as §1

[15] = qHTS profiling of the MIPE4 collection as inhibitors of Plasmodium falciparum (HB3) proliferation (AID 743347; call rule not given here); details: P. falciparum HB3 in erythrocytes, SYBR Green DNA, 72 h; at 28.5 µM (top of the series) unless noted
Outline: as §1

[16] = target: Ubiquitin carboxyl-terminal hydrolase 2 (Homo sapiens) (UniProt O75604); assay: qHTS Validation Assay for Inhibitors of Ubiquitin-specific Protease USP2a Using CHOP2 as the Reporter (AID 463106); note: potency is the fitted concentration of half-maximal effect
Outline: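 Fluorescence read-out at Ex 485nm/Em 531nm after 60min RT, following addition of 25nM Ub-CHOP2 plus 25nM reporter substrate to USP2 core (10nM) pretreated 30min with compound. Data normalized to NEM full inhibition; concentration-response curves fitted.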

[17] = target: DNA polymerase III PolC-type (Bacillus subtilis (strain 168)) (UniProt P13267); assay: qHTS Validation Assay for the Inhibitors of DNA Replication in Gram-Positive Bacteria (AID 485295); note: potency is the fitted concentration of half-maximal effect
Outline: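 First, compound is mixed with the reconstituted replication complex and held at room temperature. Next, circular single-stranded M13Gori with nucleotides starts synthesis. Finally, PicoGreen in EDTA halts the reaction and stains double-stranded product for fluorescence reading.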

[18] = target: Ubiquitin carboxyl-terminal hydrolase 1 (Homo sapiens) (UniProt O94782); assay: Inhibitors of USP1/UAF1: Pilot qHTS (AID 504865); note: potency is the fitted concentration of half-maximal effect; nearly all actives have a fitted effect of over 35% in size
Outline: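 In 50mM HEPES pH 7.8 containing 0.5mM EDTA, 1mM TCEP, 0.1 mg/ml BSA and 0.01% Tween-20, 1nM USP1/UAF1 is exposed to compound for 15 min, then Ub-Rho (150nM final) is added and fluorescence is read over time.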

[19] = HTS Assay for Allosteric Antagonists of the Human D2 Dopamine Receptor: Hit Validation in HTRF (AID 624455)
Outline: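 HTRF read-out; cells stably expressing D1 receptor; hits scored for inhibition of D1-mediated response. Primary screen: calcium flux, force-coupled inducible Hek293 Trex D2 line, antagonism vs EC80 dopamine.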

Sequence of Alpha-galactosidase (Coffea arabica) (Q42656 whole entry, looked up): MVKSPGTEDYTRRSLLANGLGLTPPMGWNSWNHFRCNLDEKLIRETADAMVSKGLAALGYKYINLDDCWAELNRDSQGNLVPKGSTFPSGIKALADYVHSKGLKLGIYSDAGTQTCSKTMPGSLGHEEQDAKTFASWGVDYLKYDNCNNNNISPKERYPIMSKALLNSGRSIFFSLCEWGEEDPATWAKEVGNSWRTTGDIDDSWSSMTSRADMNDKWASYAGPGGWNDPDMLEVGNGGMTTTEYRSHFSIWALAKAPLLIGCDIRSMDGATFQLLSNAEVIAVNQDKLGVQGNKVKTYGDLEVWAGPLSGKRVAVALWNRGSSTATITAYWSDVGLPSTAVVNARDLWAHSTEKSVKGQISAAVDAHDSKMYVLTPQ
Sequence of Nucleoprotein (Lymphocytic choriomeningitis virus (strain Armstrong)) (P09992 whole entry, looked up): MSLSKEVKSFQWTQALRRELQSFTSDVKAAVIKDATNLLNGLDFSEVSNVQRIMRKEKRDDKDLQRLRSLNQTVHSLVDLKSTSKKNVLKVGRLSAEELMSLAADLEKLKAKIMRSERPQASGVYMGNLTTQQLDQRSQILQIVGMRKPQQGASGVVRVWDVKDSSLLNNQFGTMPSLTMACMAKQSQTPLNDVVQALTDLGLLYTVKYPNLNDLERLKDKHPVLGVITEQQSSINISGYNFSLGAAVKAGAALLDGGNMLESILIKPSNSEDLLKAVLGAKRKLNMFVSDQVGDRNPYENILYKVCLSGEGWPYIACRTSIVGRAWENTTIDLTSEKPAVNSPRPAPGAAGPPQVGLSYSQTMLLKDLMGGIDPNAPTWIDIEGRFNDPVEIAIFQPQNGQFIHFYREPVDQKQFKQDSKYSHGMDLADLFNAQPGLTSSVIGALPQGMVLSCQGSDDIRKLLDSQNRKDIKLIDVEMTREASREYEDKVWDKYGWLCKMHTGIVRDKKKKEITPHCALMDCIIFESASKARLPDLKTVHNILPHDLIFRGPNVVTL
Sequence of Arylsulfatase A (Homo sapiens) (P15289 whole entry, looked up): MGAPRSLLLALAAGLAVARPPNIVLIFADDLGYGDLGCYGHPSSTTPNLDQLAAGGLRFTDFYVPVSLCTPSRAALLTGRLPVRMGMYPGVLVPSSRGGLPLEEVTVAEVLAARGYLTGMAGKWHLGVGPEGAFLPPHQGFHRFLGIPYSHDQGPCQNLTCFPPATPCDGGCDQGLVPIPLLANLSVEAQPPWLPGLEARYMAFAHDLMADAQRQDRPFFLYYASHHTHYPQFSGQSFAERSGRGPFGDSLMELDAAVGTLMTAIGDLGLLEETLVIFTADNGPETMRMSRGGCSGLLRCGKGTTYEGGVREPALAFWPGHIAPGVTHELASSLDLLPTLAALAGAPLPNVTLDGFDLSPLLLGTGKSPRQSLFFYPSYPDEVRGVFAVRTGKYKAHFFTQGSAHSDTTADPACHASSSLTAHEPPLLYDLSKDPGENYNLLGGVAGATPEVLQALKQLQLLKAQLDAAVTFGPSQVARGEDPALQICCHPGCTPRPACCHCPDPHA
Sequence of M-phase phosphoprotein 8 (Homo sapiens) (Q99549 whole entry, looked up): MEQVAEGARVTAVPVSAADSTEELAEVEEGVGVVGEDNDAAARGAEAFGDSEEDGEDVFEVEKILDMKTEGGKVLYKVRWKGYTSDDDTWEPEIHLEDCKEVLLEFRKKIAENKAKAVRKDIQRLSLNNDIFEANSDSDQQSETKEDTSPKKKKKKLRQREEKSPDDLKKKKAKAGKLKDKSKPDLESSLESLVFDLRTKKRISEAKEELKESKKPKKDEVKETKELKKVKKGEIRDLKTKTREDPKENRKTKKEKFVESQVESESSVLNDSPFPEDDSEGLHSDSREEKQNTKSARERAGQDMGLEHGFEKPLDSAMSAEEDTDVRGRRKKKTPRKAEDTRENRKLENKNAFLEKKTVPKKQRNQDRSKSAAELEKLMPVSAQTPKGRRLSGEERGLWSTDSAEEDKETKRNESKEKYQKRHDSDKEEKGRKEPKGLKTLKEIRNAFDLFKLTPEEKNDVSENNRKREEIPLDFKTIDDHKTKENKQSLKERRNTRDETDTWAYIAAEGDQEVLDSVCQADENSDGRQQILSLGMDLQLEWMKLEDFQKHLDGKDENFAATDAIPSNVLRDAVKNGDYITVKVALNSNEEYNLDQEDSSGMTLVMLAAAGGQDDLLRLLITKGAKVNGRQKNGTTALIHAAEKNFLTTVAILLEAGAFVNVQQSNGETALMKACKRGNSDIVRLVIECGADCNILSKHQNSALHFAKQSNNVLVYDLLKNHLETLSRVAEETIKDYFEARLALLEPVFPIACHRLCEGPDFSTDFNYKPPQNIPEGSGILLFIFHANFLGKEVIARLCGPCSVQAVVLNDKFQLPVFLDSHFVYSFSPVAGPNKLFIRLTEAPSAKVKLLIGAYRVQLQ
Sequence of DNA polymerase III PolC-type (Bacillus subtilis (strain 168)) (P13267 whole entry, looked up): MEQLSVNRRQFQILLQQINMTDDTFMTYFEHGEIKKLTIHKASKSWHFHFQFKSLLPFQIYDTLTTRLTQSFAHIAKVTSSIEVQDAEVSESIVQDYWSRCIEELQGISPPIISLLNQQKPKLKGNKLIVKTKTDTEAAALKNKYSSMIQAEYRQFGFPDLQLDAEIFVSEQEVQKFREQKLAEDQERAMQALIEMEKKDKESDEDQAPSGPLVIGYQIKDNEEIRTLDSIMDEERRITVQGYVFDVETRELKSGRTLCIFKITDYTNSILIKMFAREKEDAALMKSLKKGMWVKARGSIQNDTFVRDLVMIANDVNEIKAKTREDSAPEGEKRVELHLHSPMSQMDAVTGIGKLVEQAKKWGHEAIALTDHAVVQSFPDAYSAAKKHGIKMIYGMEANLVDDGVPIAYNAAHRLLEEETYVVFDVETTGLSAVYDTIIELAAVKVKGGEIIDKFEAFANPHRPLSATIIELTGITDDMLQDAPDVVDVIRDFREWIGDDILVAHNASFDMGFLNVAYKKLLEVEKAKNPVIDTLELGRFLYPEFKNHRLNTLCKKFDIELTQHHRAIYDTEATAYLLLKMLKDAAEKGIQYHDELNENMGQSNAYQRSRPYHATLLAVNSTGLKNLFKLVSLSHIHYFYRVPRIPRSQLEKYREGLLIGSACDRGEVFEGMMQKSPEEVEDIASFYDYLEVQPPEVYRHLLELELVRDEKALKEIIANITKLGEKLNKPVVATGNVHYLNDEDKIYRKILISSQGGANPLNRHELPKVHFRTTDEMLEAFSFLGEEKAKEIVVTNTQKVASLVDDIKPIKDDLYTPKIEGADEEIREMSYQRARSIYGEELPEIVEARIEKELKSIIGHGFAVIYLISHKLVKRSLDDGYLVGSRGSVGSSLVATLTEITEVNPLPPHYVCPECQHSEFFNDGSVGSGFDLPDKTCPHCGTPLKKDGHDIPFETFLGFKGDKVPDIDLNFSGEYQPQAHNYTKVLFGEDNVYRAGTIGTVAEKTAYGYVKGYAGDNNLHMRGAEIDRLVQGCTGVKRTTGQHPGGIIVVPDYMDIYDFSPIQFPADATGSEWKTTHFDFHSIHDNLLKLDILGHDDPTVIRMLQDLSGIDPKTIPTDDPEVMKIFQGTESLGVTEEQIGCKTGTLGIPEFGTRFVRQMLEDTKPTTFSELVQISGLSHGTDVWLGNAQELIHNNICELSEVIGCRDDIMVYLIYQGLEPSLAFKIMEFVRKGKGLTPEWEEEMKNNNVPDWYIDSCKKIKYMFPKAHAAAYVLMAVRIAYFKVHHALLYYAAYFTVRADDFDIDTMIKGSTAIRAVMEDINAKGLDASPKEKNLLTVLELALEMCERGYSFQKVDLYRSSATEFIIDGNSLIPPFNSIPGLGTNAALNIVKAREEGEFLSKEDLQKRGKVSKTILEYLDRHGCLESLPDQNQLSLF
Sequence of Ubiquitin carboxyl-terminal hydrolase 2 (Homo sapiens) (O75604 whole entry, looked up): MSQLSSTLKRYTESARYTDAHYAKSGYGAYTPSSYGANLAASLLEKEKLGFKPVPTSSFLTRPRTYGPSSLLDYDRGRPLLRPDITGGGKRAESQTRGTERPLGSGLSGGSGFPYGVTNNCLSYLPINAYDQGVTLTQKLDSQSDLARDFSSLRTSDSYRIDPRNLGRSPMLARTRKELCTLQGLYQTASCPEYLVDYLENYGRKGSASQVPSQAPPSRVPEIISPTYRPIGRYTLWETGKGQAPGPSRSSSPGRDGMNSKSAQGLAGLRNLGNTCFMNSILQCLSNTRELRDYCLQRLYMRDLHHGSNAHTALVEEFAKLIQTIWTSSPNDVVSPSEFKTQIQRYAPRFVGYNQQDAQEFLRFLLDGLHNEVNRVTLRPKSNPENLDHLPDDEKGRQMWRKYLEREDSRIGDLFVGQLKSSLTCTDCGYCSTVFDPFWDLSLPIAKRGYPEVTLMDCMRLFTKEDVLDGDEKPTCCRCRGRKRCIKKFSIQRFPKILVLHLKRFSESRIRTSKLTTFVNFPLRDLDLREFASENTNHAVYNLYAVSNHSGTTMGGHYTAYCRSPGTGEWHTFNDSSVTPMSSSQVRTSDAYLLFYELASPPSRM
Sequence of Chromobox protein homolog 1 (Homo sapiens) (P83916 whole entry, looked up): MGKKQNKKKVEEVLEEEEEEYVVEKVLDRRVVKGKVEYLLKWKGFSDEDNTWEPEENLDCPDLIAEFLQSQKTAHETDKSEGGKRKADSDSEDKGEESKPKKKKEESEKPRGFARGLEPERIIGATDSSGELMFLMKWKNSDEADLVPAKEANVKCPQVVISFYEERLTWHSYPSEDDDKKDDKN
Sequence of Flap endonuclease 1 (Homo sapiens) (P39748 whole entry, looked up): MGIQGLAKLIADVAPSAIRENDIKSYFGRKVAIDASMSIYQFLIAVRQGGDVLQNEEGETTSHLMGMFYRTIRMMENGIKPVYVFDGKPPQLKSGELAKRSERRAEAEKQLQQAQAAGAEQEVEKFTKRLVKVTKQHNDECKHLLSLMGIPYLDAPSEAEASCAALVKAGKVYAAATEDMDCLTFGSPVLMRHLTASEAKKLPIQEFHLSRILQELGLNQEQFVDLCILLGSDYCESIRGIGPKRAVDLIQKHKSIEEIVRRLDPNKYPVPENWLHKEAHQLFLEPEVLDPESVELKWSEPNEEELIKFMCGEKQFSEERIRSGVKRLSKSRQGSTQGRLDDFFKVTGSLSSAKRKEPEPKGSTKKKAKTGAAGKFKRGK

NOCC(=O)O
inactive: outcome [1] | Potency [2] | outcome [3] | Potency [4] | Potency [5] | Potency [6] | Potency [7]

O=C(c1ccc2c(c1)OCCO2)N1CCCCC1
inactive: outcome [3] | Potency [4] | Potency [5] | Potency [6] | Potency [7]

CCCCCCCC/C=C\CCCCCCCC(=O)NCCO
inactive: outcome [1] | Potency [2] | outcome [3] | Potency [4] | Potency [5] | Potency [6] | Potency [7]

C[C@]12C=CC(=O)C=C1CC[C@@H]1C2=CC[C@]2(C)[C@@H](C(=O)CN3CCN(c4cc(N5CCCC5)nc(N5CCCC5)n4)CC3)CC[C@@H]12
inactive: Potency [8] | outcome [3] | Potency [9] | Potency [4] | Potency [5] | Potency [6] | Potency [7]

CCCCCCC/C=C\CCCCCCCCC(=O)O
inactive: outcome [10] | outcome [1] | Potency [2] | Potency [4] | Potency [5] | Potency [6] | Potency [7]

NCCCCN=C(N)N
inactive: outcome [10] | outcome [1] | Potency [2] | Potency [4] | Potency [5] | Potency [6] | Potency [7]

COc1cc(CNC(=O)CCCCCCC(C)C)ccc1O
inactive: outcome [10] | outcome [1] | Potency [2] | Potency [4] | Potency [5] | Potency [6] | Potency [7]

CN[C@H](CC(C)C)C(=O)N[C@H]1C(=O)N[C@@H](CC(N)=O)C(=O)N[C@@H]2C(=O)N[C@H]3C(=O)N[C@H](C(=O)N[C@H](C(=O)O)c4cc(O)cc(O)c4-c4cc3ccc4O)[C@H](O)c3ccc(c(Cl)c3)Oc3cc2cc(c3O[C@@H]2O[C@H](CO)[C@@H](O)[C@H](O)[C@@H]2O[C@H]2C[C@](C)(N)[C@H](O)[C@H](C)O2)Oc2ccc(cc2Cl)[C@H]1O
150%: parasite growth, % of control (lower = inhibition) [14]
104%: parasite growth remaining, % of DMSO control (lower = more inhibition) [13]
inactive: Potency [11] | Potency [12] | outcome [3] | Potency [4] | Potency [5] | Potency [6] | Potency [7]
704%: growth, % of control [15]

Nc1ncnc2c1c(I)cn2[C@@H]1C[C@H](N)[C@@H](O)[C@H]1O
inactive: outcome [3] | Potency [4] | Potency [5] | Potency [6] | Potency [7]

CCCN(CC1CC1)c1nc(C)nc(Nc2c(Cl)cc(Cl)cc2Cl)c1Cl
inactive: outcome [10] | outcome [1] | Potency [2] | Potency [4] | Potency [5] | Potency [6] | Potency [7]

N#C/C(=C\c1ccc(O)c(O)c1)C(=O)NCCCc1ccccc1
inactive: outcome [10] | outcome [1] | Potency [2] | Potency [4] | Potency [5] | Potency [6] | Potency [7]

O=C(O)c1cc2cc(F)ccc2[nH]1
inactive: outcome [10] | outcome [1] | Potency [2] | Potency [4] | Potency [5] | Potency [6] | Potency [7]

N#C/C(=C\c1ccc(O)c(O)c1)C(=O)Nc1ccccc1
inactive: outcome [1] | Potency [2] | outcome [3] | Potency [4] | Potency [5] | Potency [6] | Potency [7]

O=C(O)c1cc(=O)c2ccccc2[nH]1
inactive: outcome [10] | outcome [1] | Potency [2] | Potency [4] | Potency [5] | Potency [6] | Potency [7]

NCCCS(=O)(=O)O
inactive: outcome [1] | Potency [2] | outcome [3] | Potency [4] | Potency [5] | Potency [6] | Potency [7]

O=C(N[C@@H](Cc1ccccc1)C(=O)CCl)OCc1ccccc1
active: Potency [2] 6.31 µM
inactive: outcome [1] | Potency [4] | Potency [5] | Potency [6] | Potency [7]

N[C@H](C(=O)O)[C@H](O)C(=O)O
inactive: outcome [1] | Potency [2] | outcome [3] | Potency [4] | Potency [5] | Potency [6] | Potency [7]

N[C@@H](CS(=O)O)C(=O)O
inactive: outcome [10] | outcome [1] | Potency [2] | Potency [4] | Potency [5] | Potency [6] | Potency [7]

Clc1ccc(N2CCN(Cc3cc4ccccn4n3)CC2)cc1
inactive: outcome [3] | Potency [4] | Potency [5] | Potency [6] | Potency [7]

C/C(=C\c1ccc(C(=O)O)cc1)c1ccc2c(c1)C(C)(C)CCC2(C)C
inactive: outcome [1] | Potency [2] | outcome [3] | Potency [4] | Potency [5] | Potency [6] | Potency [7]

Fc1ccc(C(OCCCc2cnc[nH]2)c2ccc(F)cc2)cc1
inactive: outcome [1] | Potency [2] | outcome [3] | Potency [4] | Potency [5] | Potency [6] | Potency [7]

Nc1ncnc2c1ncn2[C@@H]1O[C@H](COP(=O)(O)CP(=O)(O)OP(=O)(O)O)[C@@H](O)[C@H]1O
inactive: Potency [8] | Potency [4] | Potency [5] | Potency [6] | Potency [7]

Ic1ccc(N2CCN(Cc3c[nH]c4ncccc34)CC2)cc1
inactive: outcome [1] | Potency [2] | outcome [3] | Potency [4] | Potency [5] | Potency [6] | Potency [7]

NC(=O)C1=CN(C2OC(COP(=O)(O)OP(=O)(O)OC[C@H]3O[C@@H](n4cnc5c(N)ncnc54)[C@H](OP(=O)(O)O)[C@@H]3O)C(O)C2O)C=CC1 (some centres undefined)
inactive: outcome [3] | Potency [4] | Potency [5] | Potency [6] | Potency [7]

Cc1nc(N=Nc2cc(S(=O)(=O)O)c3cc([N+](=O)[O-])cc(S(=O)(=O)O)c3c2)c(COP(=O)(O)O)c(C=O)c1O
inactive: outcome [10] | outcome [1] | Potency [2] | Potency [4] | Potency [5] | Potency [6] | Potency [7]

CC[C@H](NC(=O)c1c(C)c(-c2ccccc2)nc2ccccc12)c1ccccc1
inactive: outcome [10] | outcome [1] | Potency [2] | Potency [4] | Potency [5] | Potency [6] | Potency [7]

N.N.N.N.N.N.N.N.N.N.N.N.N.N.O.O.[Ru+4].[Ru+5].[Ru+5]
inactive: outcome [3] | outcome [19] | Potency [4] | Potency [5] | Potency [6] | Potency [7]
active: Potency [16] 14.7 µM | Potency [17] 16.8 µM | Potency [18] 44.7 µM | Potency [9] 12 µM

Cc1nn(-c2ccccc2)c(C)c1/C=N/N1CCN(Cc2ccccc2)CC1
inactive: outcome [3] | Potency [4] | Potency [5] | Potency [6] | Potency [7]

Reference: PubChem BioAssay (NCATS)
